Laboratory results: the supplement of paper PMC10646978
± gives the standard deviation.

Experiments:
Details in all cases: modulator concentration 10 µM
[1] = system: RAW-Dual (murine macrophage reporter line); test: NF-kB reporter (SEAP) activity fold change vs agonist alone; higher = enhanced NF-kB activity
Procedure, shortened: (§1)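 Overnight stimulation with a PRR agonist followed pre-incubation for 1 hour at 37 °C with compound at 10 μM final. This was done in RAW-Dual murine macrophage reporter cells seeded at 50 000 per well in 384-well plates. NF-κB (SEAP, QUANTI-Blue absorbance at 620 nm) and IRF (Lucia luciferase, QUANTI-Luc luminescence) were read from the supernatant. Each reporter's fold change relative to the mean agonist-only control on the same plate was averaged over replicate plates.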

[2] = system: RAW-Dual (murine macrophage reporter line); test: IRF reporter (Lucia luciferase) activity fold change vs agonist alone; higher = enhanced IRF activity
Procedure, shortened: as §1

[3] = system: RAW-Dual (murine macrophage reporter line); test: viability score (confluency relative to resting cells, overnight) (fraction); higher = more viable, active = viable (0.7 or more)
Procedure, shortened: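 In 384-well plates, RAW-Dual macrophages received compound at a final 10 μM overnight. Two confluency masks were then made with IncuCyte software from IncuCyte images of all imaged wells. The viability score is defined as confluency relative to resting cells. Passing the cutoff required both masks to lie above 70% of resting cells.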

[4] = agonist: CpG ODN 1826 0.5 ug/mL

Row | Compound | NF-kB reporter [1, 4] | NF-kB reporter ([1]; agonist: LPS 0.1 ug/mL) | NF-kB reporter ([1]; agonist: MPLA […]) | IRF reporter ([2]; agonist: 3'3'-cGAMP 10 ug/mL) | IRF reporter ([2]; agonist: LPS 0.1 ug/mL) | IRF reporter ([2]; agonist: MPLA […]) | viability score [3]
1 | Cc1ccc(-c2nn(-c3ccccc3)cc2C=C2C(=O)NC(=O)NC2=O)o1 | 1 ± 0.094 | 1.07 ± 0.066 | 1 ± 0.08 | 1.01 ± 0.037 | 1.42 ± 0.23 | 1.16 ± 0.072 | 1.01 (active)
2 | O=C(O)c1nn(Cc2ccc(Cl)cc2Cl)c2ccccc12 | 0.833 ± 0.12 | 0.959 ± 0.14 | 0.943 ± 0.055 | 0.926 ± 0.033 | 1.04 ± 0.25 | 1.06 ± 0.18 | 1 (active)
3 | CC(O)(CS(=O)(=O)c1ccc(F)cc1)C(=O)Nc1ccc(C#N)c(C(F)(F)F)c1 (centres undefined) | 1.38 ± 0.26 | 0.966 ± 0.081 | 0.952 ± 0.053 | 0.991 ± 0.067 | 1.05 ± 0.095 | 1.23 ± 0.17 | 0.987 (active)
4 | O=C1NC(=O)C(=CNc2cccc(O)c2)C(=O)N1 | 0.859 ± 0.075 | 0.914 ± 0.053 | 1.09 ± 0.13 | 0.977 ± 0.062 | 1.43 ± 0.1 | 1.6 ± 0.17 | 1.01 (active)
5 | O=C(O)CC[N+](=O)[O-] | 0.87 ± 0.22 | 0.979 ± 0.066 | 0.974 ± 0.063 | 0.912 ± 0.086 | 0.96 ± 0.23 | 0.933 ± 0.12 | 1 (active)
6 | Fc1ccc(CNCCc2c[nH]c3ccccc23)cc1 | 0.733 ± 0.32 | 1.08 ± 0.15 | 0.955 ± 0.075 | 0.751 ± 0.063 | 1.1 ± 0.12 | 1.29 ± 0.28 | 0.599 (inactive)
7 | CCC1(C)CC(CCNCc2ccccc2)(c2ccc(C)cc2)CCO1 (centres undefined) | 0.701 ± 0.29 | 1.15 ± 0.099 | 1.19 ± 0.18 | 0.57 ± 0.018 | 1.38 ± 0.14 | 1.76 ± 0.31 | 0.547 (inactive)
8 | CCn1cc(C(=O)O)c(=O)c2c(N)c(F)c(N3CCNCC3)c(F)c21 | 0.952 ± 0.067 | 1.09 ± 0.068 | 0.859 ± 0.073 | 0.972 ± 0.033 | 1.47 ± 0.14 | 1.2 ± 0.2 | 0.998 (active)
9 | Cc1cc(C(=O)N2C3CCC2c2cncnc2C3)n(C)n1 (centres undefined) | 0.979 ± 0.074 | 1.01 ± 0.085 | 0.917 ± 0.046 | 0.983 ± 0.085 | 1.19 ± 0.096 | 1.11 ± 0.22 | 1 (active)
10 | CC[N+]1(C)CCCC(OC(=O)C(O)(c2ccccc2)c2ccccc2)C1 (centres undefined) [Prestw-760] | 0.921 ± 0.061 | 0.955 ± 0.092 | 0.966 ± 0.073 | 0.952 ± 0.038 | 1.13 ± 0.09 | 0.973 ± 0.18 | 0.994 (active)
11 | COc1ccc(C(CN(C)C)C2(O)CCCCC2)cc1.Cl (centres undefined) | 1.07 ± 0.08 | 1.06 ± 0.1 | 0.971 ± 0.056 | 1.07 ± 0.22 | 0.867 ± 0.052 | 0.928 ± 0.081 | 1 (active)
12 | CCC1(c2ccccc2)C(=O)N(Cc2ccccc2)C(=O)N(Cc2ccccc2)C1=O | 0.516 ± 0.03 | 1.08 ± 0.1 | 0.967 ± 0.056 | 1.17 ± 0.093 | 1.25 ± 0.14 | 1.18 ± 0.11 | 1.01 (active)
13 | CCC1(c2c[nH]cn2)Cc2ccccc2C1.Cl | 0.752 ± 0.1 | 1.11 ± 0.082 | 0.863 ± 0.05 | 1 ± 0.05 | 1.25 ± 0.11 | 1.07 ± 0.081 | 0.976 (active)
14 | Br.CN1C2CC(OC(=O)C(CO)c3ccccc3)CC1C1OC12 (centres undefined) | 1.32 ± 0.32 | 0.999 ± 0.051 | 1.01 ± 0.074 | 1 ± 0.034 | 1.19 ± 0.13 | 1.19 ± 0.13 | 0.985 (active)
15 | CCOC(=O)c1ccccc1-c1ccc(C=C2C(=O)NC(=O)N(c3ccc(C)cc3)C2=O)o1 | 0.912 ± 0.071 | 0.931 ± 0.058 | 0.971 ± 0.087 | 0.999 ± 0.061 | 1.4 ± 0.081 | 1.7 ± 0.14 | 0.951 (active)
16 | C1=C(c2c[nH]c3ccccc23)CCNC1 | 0.448 ± 0.025 | 1.03 ± 0.069 | 0.915 ± 0.079 | 0.496 ± 0.016 | 1.15 ± 0.077 | 0.898 ± 0.087 | 0.989 (active)
17 | CCC1(O)C(=O)OCc2c1cc1n(c2=O)Cc2cc3ccccc3nc2-1 (centres undefined) | 0.948 ± 0.074 | 0.912 ± 0.069 | 0.889 ± 0.092 | 1.04 ± 0.033 | 1.24 ± 0.2 | 1.41 ± 0.24 | 0.974 (active)
18 | O=c1[nH]c2ccccc2n1CCCN1CCC(n2c(=O)[nH]c3cc(Cl)ccc32)CC1 | 0.114 ± 0.018 | 1.14 ± 0.082 | 0.973 ± 0.074 | 0.865 ± 0.026 | 1.31 ± 0.14 | 1.12 ± 0.092 | 0.981 (active)
19 | Cc1cc(OC(=O)C2CCCCC2)c2c3c(c(=O)oc2c1)CCC3 | 0.947 ± 0.094 | 1.01 ± 0.063 | 0.968 ± 0.058 | 0.948 ± 0.042 | 1.29 ± 0.13 | 1.13 ± 0.07 | 1.01 (active)
20 | Cc1c(NN=C2C(=O)NC(=O)NC2=O)c(=O)n(-c2ccccc2)n1C | 1.02 ± 0.1 | 1.03 ± 0.086 | 0.958 ± 0.042 | 0.951 ± 0.13 | 1.08 ± 0.096 | 0.932 ± 0.14 | 0.999 (active)
21 | Cc1cc(C(C#N)c2ccc(Cl)cc2)c(Cl)cc1NC(=O)c1cc(I)cc(I)c1O (centres undefined) | 0.812 ± 0.14 | 0.999 ± 0.15 | 0.834 ± 0.055 | 0.731 ± 0.058 | 1.3 ± 0.11 | 1.02 ± 0.085 | 0.389 (inactive)
22 | CCOC(=O)Nc1ccc(NCc2ccc(F)cc2)cc1N | 0.882 ± 0.039 | 1.09 ± 0.086 | 0.936 ± 0.051 | 0.893 ± 0.044 | 1.2 ± 0.33 | 1.33 ± 0.51 | 1.01 (active)
23 | CN1C(=O)COc2c(C(=O)NC3CN4CCC3CC4)cc(Cl)cc21.Cl (centres undefined) | 0.661 ± 0.054 | 0.831 ± 0.09 | 1.08 ± 0.089 | 0.997 ± 0.046 | 1.42 ± 0.26 | 1.71 ± 0.51 | 0.94 (active)
24 | CCOc1cc(C=C2C(=O)NC(=O)NC2=O)ccc1OCc1c(Cl)cccc1Cl | 1.06 ± 0.091 | 1.01 ± 0.07 | 0.938 ± 0.11 | 1.07 ± 0.038 | 1.35 ± 0.11 | 1.2 ± 0.14 | 1.01 (active)
25 | CCC1(C)CC(=O)NC(=O)C1 | 0.907 ± 0.15 | 0.842 ± 0.14 | 0.941 ± 0.054 | 0.899 ± 0.073 | 1.02 ± 0.11 | 1.11 ± 0.16 | 0.985 (active)
26 | O=c1cc(CCl)occ1O | 1.18 ± 0.09 | 0.9 ± 0.09 | 1.13 ± 0.04 | 0.948 ± 0.13 | 0.876 ± 0.11 | 0.806 ± 0.26 | 0.999 (active)
27 | Cc1cccc(-n2c(C)nc3ccccc3c2=O)n1 | 0.88 ± 0.052 | 0.827 ± 0.1 | 0.949 ± 0.039 | 1.02 ± 0.041 | 1.02 ± 0.054 | 0.935 ± 0.19 | 0.998 (active)
